PubChem BioAssay AID651635 (National Center for Advancing Translational Sciences (NCATS), 2012)
Out of some 400,000 compounds screened, about 1,900 (0.47%) were called active. Another 14% or so got no clear call; they are omitted. What follows is part of a selection rich in actives, with near analogues and random picks from the rest. Unmarked numbers belong to inactive results. Calls follow the shape of the dose curve; as a rule, active = well fitted cell-killing curve with a large enough effect; inconclusive = small, poorly fitted or top-dose-only effect, or effect the other way; inactive = no such curve, though single readings can be large or run the other way.

Assay: Viability Counterscreen for Primary qHTS for Inhibitors of ATXN expression; also: nearly all actives have a fitted effect of over 40% in size
Details: S2 cells (HEK-293 line with an ATXN2-luciferase reporter) viability, CellTiter-Fluor protease fluorescence, 24 h; series mostly up to 56.7 µM; activity change, negative = cytotoxicity: at the top concentration
Potency is read from the fitted curve at half-maximal effect.

Structure (SMILES) | activity change, negative = cytotoxicity | Potency
Cc1ccc(NS(=O)(=O)c2cc3c(cc2Br)NC(=O)CO3)cc1C | -26.2% | –
CCC1CN(CCNC(=O)c2cccnc2C)Cc2cc(OC)ccc2O1 (stereo not given) | -4.97% | –
O=C(CSc1ncn[nH]1)NCc1ccc2c(c1)OCO2 | -17% | –
CCOC(=O)[C@]12CCCC=C1N(Cc1cccc3ccccc13)C(=O)[C@H](CC(=O)NCC13CC4CC(CC(C4)C1)C3)C2 | -27.9% | –
O=C(O)C(=Cc1ccc([N+](=O)[O-])cc1)CCc1ccccc1 | 4.26% | –
COc1ccccc1C(=O)N[C@@H]1c2ccccc2C2(CCN(C(=O)c3csnn3)CC2)[C@H]1OC | -12.9% | –
C=C1C(=CC=C2CCC[C@]3(C)[C@@H]([C@H](C)C=C[C@H](C)C(C)C)CC[C@@H]23)C[C@@H](O)C[C@@H]1O | 13.1% | –
CCOc1ccc(C(=O)Nc2ccc3nc4c(c(Nc5ccccc5OC)c3c2)CCCC4)cc1 | – | 14.1 µM (active)
COc1ccc(C[C@H](N)C(=O)N[C@@H]2[C@H](O)[C@H](n3cnc4c(N(C)C)ncnc43)O[C@@H]2CO)cc1 | – | 2 µM (active)
O=C(CSc1ncn[nH]1)Nc1ccc(Br)cc1Br | -18.1% | –
CNc1cncc(-c2ccc(NS(C)(=O)=O)cc2)n1 | 29.4% | –
O=S(O)CNc1ccc(S(=O)(=O)c2ccc(NCS(=O)O)cc2)cc1 | -5.35% | –
O[C@H]1CN(Cc2cccs2)[C@@H](c2ccc(Cl)cc2)C[C@@H]1n1cc(C2CC2)nn1 | -13.8% | –
O=C(NCC(c1ccc2c(c1)OCO2)N1CCN(c2ccccc2)CC1)C(=O)Nc1ccccc1F (stereo not given) | 1.03% | –
C=CCC[C@@H](Cc1ccc(F)cc1)C(=O)O[C@H](CNC(=O)[C@H](CC=C)CC(=O)N(CCO)Cc1ccccc1)c1ccccc1 | – | 25.1 µM (active)
C=CC[C@@H](CC(=O)N[C@H](CO)Cc1ccccc1)C(=O)N[C@H](C)COC(=O)[C@@H](CC=C)Cc1ccc(F)cc1 | -42.4% | –
COc1ccc(-c2cc(NC=O)c3ncc(-c4ccccc4)n3c2)cc1OC | -34.1% | –
COc1ccc(C)cc1N1C(=O)[C@@H]2C[C@H]1CN2Cc1cccc(OC)c1O | -13.5% | –
O=C(CCc1ccc(O)cc1)NN=Cc1cc(Br)ccc1O | -7.67% | –
COC(=O)Cc1ccc(OCC(=O)Nc2ccc(OC(F)(F)F)cc2)cc1 | -27.9% | –

Structure (SMILES) | activity change, negative = cytotoxicity | Potency
COc1cc(=O)n2c(c1C(=O)N(C)Cc1nonc1C)CCN(C(=O)c1ccc(C)cc1C)CC2 | -16.8% | –
CCc1ccccc1NC(=O)[C@@H]1CCC(=O)N1C1OC(=O)c2c1ccc(OC)c2OC (stereo not given in full) | -5.58% | –
Cc1cccc(C(=O)Nc2ccc(S(=O)(=O)N3CCCCC3c3cccnc3)cc2)c1 (stereo not given) | – | 14.1 µM (active)
COc1cc(OC)cc(C(=O)Nc2ccc3nc(Nc4cccc(C(F)(F)F)c4)cc(C)c3c2)c1 | 8.18% | –
CC(=O)Nc1ccc(C=CC(=O)c2ccc([N+](=O)[O-])cc2)cc1 | -35.6% | –
CC(C)(C)c1ccc(S(=O)(=O)Nc2ccc(O)c(Sc3nc4ccccc4s3)c2)cc1 | -34.1% | –
CC(C)(c1ccccc1)c1ccc(OCCN2CCCC2)cc1 | 1.01% | –
COc1ccc(CS(=O)/C(Cl)=C(/Cl)C(=O)Nc2ccc(OC)nc2)cc1 (stereo not given) | – | 1.89 µM (active)
CC1Cc2[nH][nH]c(=O)c2C(C2CCCC2)O1 (stereo not given) | -24.8% | –
COc1ccc(NC(=O)C(=O)NCc2ccco2)cc1 | -3.97% | –
COC(=O)c1nc(Cl)c(Cl)nc1N | – | 15.8 µM (active)
O=C(CSc1n[nH]c(=O)n1-c1ccccc1)Nc1ccccc1C(F)(F)F | -31.4% | –
Cc1ccc2nc(NC(=O)c3nc(SCc4ccccc4F)ncc3Cl)sc2c1 | – | inactive
CCc1noc(C)c1C(=O)NCCN1Cc2cc(OC)ccc2OC(CC)C1 (stereo not given) | -3.48% | –
CN1CCCCCC1C(=O)NCCN1Cc2ccccc2OC(c2ccsc2)C1 (stereo not given) | -11.5% | –
Cc1cc(C(=O)NCC2Cc3cccc(-c4cncnc4)c3O2)c(C)o1 (stereo not given) | -10.9% | –
COc1cc(=O)n2c(c1C(=O)NC(C)c1ccco1)CCN(Cc1cc(C)cc(C)c1)CC2 (stereo not given) | -1.1% | –
COc1ccccc1-c1ccc(C(=O)N(C)C(C)c2ccon2)c(N2CCN(c3ccccc3F)CC2)n1 (stereo not given) | -15.6% | –
O=C(c1ccccc1)N1CCN(C(=O)c2cc3nc(-c4ccccc4)cc(C(F)(F)F)n3n2)CC1 | -32.8% | –
O=C(Nc1ccc(Cl)cc1)C1Cc2c(-c3ccc4c(c3)OCO4)ccnc2O1 (stereo not given) | -25.3% | –

Structure (SMILES) | activity change, negative = cytotoxicity | Potency
CC(=O)Nc1cc(C(=O)N2CCc3c(Cl)cccc3C2)cc2ncn(CCc3ccccn3)c12 | -11.4% | –
Cc1c(C(=O)NCC2CCCN(C)C2)cnn1-c1nccc(-c2ccco2)n1 (stereo not given) | -11.9% | –
O=c1cc(COc2cccc(C(F)(F)F)c2)nc2sc3c(n12)CCCC3 | -33.8% | –
Oc1ccc(Br)cc1/C=N/Nc1ccccn1 | – | 0.251 µM (active)
COc1ccccc1OCCNCC(O)COc1cccc2[nH]c3ccccc3c12 (stereo not given) | – | 28.2 µM (active)
COc1ccc(-c2csc(Nc3cccc(C)n3)n2)cc1OC | -29.7% | –
COc1cc(/C=C/C(N)=O)cc(OC)c1OC | -12.2% | –
COc1ccc(-c2cc(C)nc3nc(N)nn23)cc1 | 0.852% | –
C=CC[C@@H](CC(=O)N[C@H](CO)Cc1ccccc1)C(=O)N[C@@H](COC(=O)[C@@H](CC=C)Cc1ccc(F)cc1)Cc1c[nH]c2ccccc12 | -20.2% | –
O=[N+]([O-])c1cc(S(=O)(=O)Nc2cccc(Cl)c2)ccc1N=Nc1c(O)[nH]c2ccccc12 | – | 28.2 µM (active)
O=c1ccc2c(-c3ccccc3S(=O)(=O)O)c3ccc(O)c(O)c3oc-2c1O | – | 10 µM (active)
CCCNC(=O)c1cc2c(c(-c3cccc(-c4ccc(C#N)cc4)c3)n1)[C@@H](CCO)N(C(=O)CC)C2 | -27.1% | –
CCCCc1c(-c2ccc(Br)cc2)ncn1CCc1ccccc1OC | – | 15.8 µM (active)
CC1(C)OC(=O)C2=C(C[C@@H](C3CCCCC3)O[C@@H]2c2ccc(Cl)cc2)O1 | -14.4% | –
C=CCC[C@H](CCCCC)OC(=O)/C=C/[C@H](O)[C@@H](O)C[C@@H](O)CC=C | -36.7% | –
CC(C)(CCl)C(=O)Nc1ccc(Sc2ccc(F)cc2)cc1 | -39% | –
CCCCOC(=O)/C(C#N)=C/c1ccc(-c2cccc(C(F)(F)F)c2)o1 | -14.9% | –
O=C(CCl)Nc1ccc(Sc2ccc(NC(=O)CCl)cc2)cc1 | – | 11.2 µM (active)
O=c1[nH]nc(SCCS(=O)(=O)c2ccc(F)cc2)n1-c1ccccc1C(F)(F)F | – | 11.2 µM (active)
O=C(NN=Cc1ccc([N+](=O)[O-])cc1)C1CC1 | -5.43% | –
